Measurements published in publication PMC11006913.

What was measured:
Experiment in all cases: PBM; 200 nM protein, PBS
Details in all cases: dsDNA, one strand shown
HOXB4 [1] = target: HOXB4 (Homo sapiens, UniProt P17483 148-234)
HOXB4 [2] = target: HOXB4 (Homo sapiens, UniProt P17483 148-234, V174I)
HOXA4 [3] = target: HOXA4 (Homo sapiens, UniProt Q00056 201-287, W262R)
HOXA2 [4] = target: HOXA2 (Homo sapiens, UniProt O43364 129-215, R185T)
HOXA4 [5] = target: HOXA4 (Homo sapiens, UniProt Q00056 201-287, R217L)
HOXA2 [6] = target: HOXA2 (Homo sapiens, UniProt O43364 129-215, R185K)
HOXA4 [7] = target: HOXA4 (Homo sapiens, UniProt Q00056 201-287)
HOXA2 [8] = target: HOXA2 (Homo sapiens, UniProt O43364 129-215, Y150S)
HOXA4 [9] = target: HOXA4 (Homo sapiens, UniProt Q00056 201-287, W262F)
HOXA2 [10] = target: HOXA2 (Homo sapiens, UniProt O43364 129-215)
VENTX = target: T1, VENTX (Homo sapiens, UniProt O95231 78-163, Y115F)
T1 sequence: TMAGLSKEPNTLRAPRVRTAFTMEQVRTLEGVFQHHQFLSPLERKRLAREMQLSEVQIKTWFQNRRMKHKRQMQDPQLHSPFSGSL

VAX1 [11] = target: VAX1 (Homo sapiens, UniProt Q5SQQ9 86-172)
VAX1 [12] = target: VAX1 (Homo sapiens, UniProt Q5SQQ9 86-172, T142I)
VAX1 [13] = target: VAX1 (Homo sapiens, UniProt Q5SQQ9 86-172, K157R)
VAX1 (Homo sapiens, UniProt Q5SQQ9 86-172, K157R), sequence (Q5SQQ9 86-172 K157R): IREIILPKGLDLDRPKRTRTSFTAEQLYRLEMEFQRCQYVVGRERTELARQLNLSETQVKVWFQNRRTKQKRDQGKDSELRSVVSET

HOXB4 (Homo sapiens, UniProt P17483 148-234), sequence (P17483 148-234): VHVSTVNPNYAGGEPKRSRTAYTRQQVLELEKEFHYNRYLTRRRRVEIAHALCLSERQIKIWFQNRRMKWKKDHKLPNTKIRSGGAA
HOXA4 (Homo sapiens, UniProt Q00056 201-287), sequence (Q00056 201-287): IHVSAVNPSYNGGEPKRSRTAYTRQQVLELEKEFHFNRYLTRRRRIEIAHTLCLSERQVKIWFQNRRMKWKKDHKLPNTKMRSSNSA
HOXA4 (Homo sapiens, UniProt Q00056 201-287, W262R), sequence (Q00056 201-287 W262R): as the sequence (Q00056 201-287) above, with W62R counted along it
HOXA2 (Homo sapiens, UniProt O43364 129-215), sequence (O43364 129-215): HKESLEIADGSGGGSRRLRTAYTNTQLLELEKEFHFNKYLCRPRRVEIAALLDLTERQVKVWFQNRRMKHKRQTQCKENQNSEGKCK
HOXA2 (Homo sapiens, UniProt O43364 129-215, R185K), sequence (O43364 129-215 R185K): as the sequence (O43364 129-215) above, with R57K counted along it
HOXA4 (Homo sapiens, UniProt Q00056 201-287, R217L), sequence (Q00056 201-287 R217L): as the sequence (Q00056 201-287) above, with R17L counted along it
HOXA2 (Homo sapiens, UniProt O43364 129-215, R185T), sequence (O43364 129-215 R185T): as the sequence (O43364 129-215) above, with R57T counted along it
HOXA4 (Homo sapiens, UniProt Q00056 201-287, W262F), sequence (Q00056 201-287 W262F): as the sequence (Q00056 201-287) above, with W62F counted along it
HOXA2 (Homo sapiens, UniProt O43364 129-215, Y150S), sequence (O43364 129-215 Y150S): as the sequence (O43364 129-215) above, with Y22S counted along it
HOXB4 (Homo sapiens, UniProt P17483 148-234, V174I), sequence (P17483 148-234 V174I): as the sequence (P17483 148-234) above, with V27I counted along it
VAX1 (Homo sapiens, UniProt Q5SQQ9 86-172), sequence (Q5SQQ9 86-172): as the sequence (Q5SQQ9 86-172 K157R) above, with R72K counted along it
VAX1 (Homo sapiens, UniProt Q5SQQ9 86-172, T142I), sequence (Q5SQQ9 86-172 T142I): as the sequence (Q5SQQ9 86-172 K157R) above, with T57I, R72K counted along it

Row | Sequence | binding signal (HOXB4 [1]) | binding signal (HOXB4 [2]) | binding signal (HOXA4 [3]) | binding signal (HOXA2 [4]) | binding signal (HOXA4 [5]) | binding signal (HOXA2 [6]) | binding signal (HOXA4 [7]) | binding signal (HOXA2 [8]) | binding signal (HOXA4 [9]) | binding signal (HOXA2 [10]) | binding signal (VENTX) | binding signal (VAX1 [11]) | binding signal (VAX1 [12]) | binding signal (VAX1 [13])
1 | ATTTGAAC | 9.93 upbm affinity estimate (log intensity, higher = more binding, comparable within an allelic series) | 9.93 upbm affinity estimate (log intensity, higher = more binding, comparable within an allelic series) | – | – | – | – | – | – | – | – | – | – | – | –
2 | CTGGCGGC | 7.3 upbm affinity estimate (log intensity, higher = more binding, comparable within an allelic series) | 7.49 upbm affinity estimate (log intensity, higher = more binding, comparable within an allelic series) | 9.71 upbm affinity estimate (log intensity, higher = more binding, comparable within an allelic series) | 7.15 upbm affinity estimate (log intensity, higher = more binding, comparable within an allelic series) | 9.74 upbm affinity estimate (log intensity, higher = more binding, comparable within an allelic series) | 10.3 upbm affinity estimate (log intensity, higher = more binding, comparable within an allelic series) | 9.58 upbm affinity estimate (log intensity, higher = more binding, comparable within an allelic series) | 10.5 upbm affinity estimate (log intensity, higher = more binding, comparable within an allelic series) | 9.86 upbm affinity estimate (log intensity, higher = more binding, comparable within an allelic series) | 7.36 upbm affinity estimate (log intensity, higher = more binding, comparable within an allelic series) | – | – | – | –
3 | CATAATGA | 13 upbm affinity estimate (log intensity, higher = more binding, comparable within an allelic series) | 13.5 upbm affinity estimate (log intensity, higher = more binding, comparable within an allelic series) | 10.6 upbm affinity estimate (log intensity, higher = more binding, comparable within an allelic series) | 12 upbm affinity estimate (log intensity, higher = more binding, comparable within an allelic series) | 11.9 upbm affinity estimate (log intensity, higher = more binding, comparable within an allelic series) | 13.1 upbm affinity estimate (log intensity, higher = more binding, comparable within an allelic series) | 13.6 upbm affinity estimate (log intensity, higher = more binding, comparable within an allelic series) | 11 upbm affinity estimate (log intensity, higher = more binding, comparable within an allelic series) | 11.3 upbm affinity estimate (log intensity, higher = more binding, comparable within an allelic series) | 12.1 upbm affinity estimate (log intensity, higher = more binding, comparable within an allelic series) | – | – | – | –
4 | ACCTCTCG | 7.54 upbm affinity estimate (log intensity, higher = more binding, comparable within an allelic series) | 7.48 upbm affinity estimate (log intensity, higher = more binding, comparable within an allelic series) | 9.8 upbm affinity estimate (log intensity, higher = more binding, comparable within an allelic series) | – | 9.73 upbm affinity estimate (log intensity, higher = more binding, comparable within an allelic series) | – | 9.69 upbm affinity estimate (log intensity, higher = more binding, comparable within an allelic series) | – | 9.82 upbm affinity estimate (log intensity, higher = more binding, comparable within an allelic series) | – | – | – | – | –
5 | CGCCGAAG | 7.84 upbm affinity estimate (log intensity, higher = more binding, comparable within an allelic series) | 7.65 upbm affinity estimate (log intensity, higher = more binding, comparable within an allelic series) | – | – | – | – | – | – | – | – | – | – | – | –
6 | TAATGACA | 13 upbm affinity estimate (log intensity, higher = more binding, comparable within an allelic series) | 13.7 upbm affinity estimate (log intensity, higher = more binding, comparable within an allelic series) | 10.6 upbm affinity estimate (log intensity, higher = more binding, comparable within an allelic series) | 12.6 upbm affinity estimate (log intensity, higher = more binding, comparable within an allelic series) | 12.2 upbm affinity estimate (log intensity, higher = more binding, comparable within an allelic series) | 13.4 upbm affinity estimate (log intensity, higher = more binding, comparable within an allelic series) | 13.8 upbm affinity estimate (log intensity, higher = more binding, comparable within an allelic series) | 11 upbm affinity estimate (log intensity, higher = more binding, comparable within an allelic series) | 11.7 upbm affinity estimate (log intensity, higher = more binding, comparable within an allelic series) | 12.5 upbm affinity estimate (log intensity, higher = more binding, comparable within an allelic series) | 11.5 upbm affinity estimate (log intensity, higher = more binding, comparable within an allelic series) | 12.8 upbm affinity estimate (log intensity, higher = more binding, comparable within an allelic series) | 12.7 upbm affinity estimate (log intensity, higher = more binding, comparable within an allelic series) | 12.5 upbm affinity estimate (log intensity, higher = more binding, comparable within an allelic series)
7 | GGCCCCCA | 7.76 upbm affinity estimate (log intensity, higher = more binding, comparable within an allelic series) | 7.77 upbm affinity estimate (log intensity, higher = more binding, comparable within an allelic series) | 9.68 upbm affinity estimate (log intensity, higher = more binding, comparable within an allelic series) | – | 9.68 upbm affinity estimate (log intensity, higher = more binding, comparable within an allelic series) | – | 9.71 upbm affinity estimate (log intensity, higher = more binding, comparable within an allelic series) | – | 9.82 upbm affinity estimate (log intensity, higher = more binding, comparable within an allelic series) | – | – | – | – | –
